For 87 compounds, inhibition results are on record in PubChem BioAssay AID651699 (Sanford-Burnham Center for Chemical Genomics, 2012).

Out of some 360,000 compounds screened, about 2,100 (0.58%) were called active. The entries come from a sample that favours actives as a whole. A number with no mark means an inactive call. No stated cut-off is given here; in the data, active means inhibition above about 36%; inactive means the rest.

The assay deals with NEDD8-conjugating enzyme Ubc12 (Homo sapiens) + NEDD8-activating enzyme E1 regulatory subunit (Homo sapiens) (UniProt P61081+Q13564). Description: NEDD8 transfer onto cullin, blockade – biochemical, TR-FRET, uHTS, NAE and Ubc12, primary screen (AID 651699). The settings on record: TR-FRET cullin neddylation, at 25 µM, stronger effect = higher value.
Sequence of NEDD8-conjugating enzyme Ubc12 (Homo sapiens) + NEDD8-activating enzyme E1 regulatory subunit (Homo sapiens) (P61081 whole entry, looked up): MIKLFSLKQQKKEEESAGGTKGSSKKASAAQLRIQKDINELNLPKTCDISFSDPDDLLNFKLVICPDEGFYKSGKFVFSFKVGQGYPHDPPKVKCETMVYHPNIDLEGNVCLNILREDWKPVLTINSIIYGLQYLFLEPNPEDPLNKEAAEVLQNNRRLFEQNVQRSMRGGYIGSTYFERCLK
Sequence of NEDD8-conjugating enzyme Ubc12 (Homo sapiens) + NEDD8-activating enzyme E1 regulatory subunit (Homo sapiens) (Q13564 whole entry, looked up): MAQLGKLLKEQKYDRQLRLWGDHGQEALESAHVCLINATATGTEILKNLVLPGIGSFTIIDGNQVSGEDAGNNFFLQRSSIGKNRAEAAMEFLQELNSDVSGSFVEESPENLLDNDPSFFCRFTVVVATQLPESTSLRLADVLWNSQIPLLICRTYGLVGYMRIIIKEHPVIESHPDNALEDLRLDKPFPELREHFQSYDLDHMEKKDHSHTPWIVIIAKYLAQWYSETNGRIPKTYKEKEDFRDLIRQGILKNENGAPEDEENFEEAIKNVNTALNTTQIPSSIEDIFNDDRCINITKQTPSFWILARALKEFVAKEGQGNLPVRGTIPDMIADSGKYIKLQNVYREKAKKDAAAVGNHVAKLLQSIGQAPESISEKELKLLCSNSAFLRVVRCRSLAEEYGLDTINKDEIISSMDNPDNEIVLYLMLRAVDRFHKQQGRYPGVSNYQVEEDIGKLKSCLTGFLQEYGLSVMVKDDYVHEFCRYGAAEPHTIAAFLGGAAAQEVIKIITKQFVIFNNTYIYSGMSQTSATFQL
On to `COCCn1c(Cc2cccn2C)nnc1SCC(=O)Nc1nccs1`, for which the inhibition was -1.55%. In the case of `CC(C)(C)OC(=O)C[C@@H]1C/C=C\C[C@@H](CC(=O)N[C@H](CO)Cc2ccccc2)C(=O)NCCOC1=O`, the inhibition was -4.28%. For `N#Cc1ccc(/C=C2\CCn3c2nc2cc(C(=O)O)ccc2c3=O)cc1` the value was 63.7% (active). Consider `CC(OC(=O)/C=C/c1ccccc1)C(=O)Nc1ccc(C(N)=O)cc1` (configuration not stated), for which the inhibition was 9.24%. As to `O=Cc1c(Nc2ccccc2Cl)nc2ccccn2c1=O`, the inhibition is -6.5%. For `Cc1ccc(S(=O)(=O)NNC(=O)Nc2cccc3ccccc23)cc1` the value was -0.11%; for `CCN(CC)c1ccc(/C=N/Nc2nc(C)cc(=O)[nH]2)cc1`, 42% (active); for `CCOC(=O)c1cnn(Cc2ccccc2Cl)c1N`, 4.25%. For `Cc1ccc(-n2nc3c(c2NC(=O)c2ccc4c(c2)OCO4)CSC3)c(C)c1` the value was 18.4%. To `Cc1ccc(NN=Nc2nc3c([nH]2)c(=O)n(C)c(=O)n3C)cc1` belongs 1.85%. For `COc1cc2c(cc1CNC[C@H]1O[C@@H](n3cnc(C(N)=O)n3)[C@H](O)[C@@H]1O)OCO2`, the inhibition is 0.3%. To `COc1ccccc1/C=C/C(=O)NC(=S)N1CCOCC1` belongs -10.5%; to `CCCC(=O)N1CCC1(C)C(=O)NS(=O)(=O)c1ccc(Cl)cc1` (configuration not stated), 5.26%; to `COc1ccc2c(c1OC)C(=O)N(c1ncn[nH]1)C2`, 39.8% (active).

For the compound `Cc1ccc(O)c(NC(=S)NC(=O)COc2ccc(Br)cc2)c1`, the inhibition was 12.7%.

Turning to `CNC(=O)c1csc(Cc2c(Cl)sc3ccc(Cl)cc23)n1`, the inhibition was -6.49%.

With `CCCn1c(=O)c(-c2ccccc2)c(O)c2ccccc21`, the inhibition was 44.3% (active). Turning to `Cc1cccc(OCC(=O)NCCNC(=O)c2cccnc2)c1`, the inhibition is 2.8%. To `OCC[C@H]1C[C@H](O)[C@@H](O)[C@]2(Cc3ccccc3CO2)O1` belongs -28.9%; to `COc1ccc(/C=C(\C#N)c2c[nH]c3ccccc23)cc1`, 44.5% (active). To `COC(=O)C1=CN(C)C=C(C(=O)OC)C1c1ccc(Cl)cc1Cl` belongs 42.5% (active). To `CN(C)CC/C=C1\c2ccccc2CSc2ccccc21` belongs 6.08%.

Consider `COc1ccc(C2C(C(C)=O)=C(O)C(=O)N2CCc2c[nH]c3ccccc23)cc1` (configuration not stated), for which the inhibition was -15.3%. For `COc1ccc(N2CCN(C(c3cc4ccc(C)cc4[nH]c3=O)c3nnnn3C3CCCC3)CC2)cc1` (configuration not stated) the value was 8.39%. For `Cc1cc(C)c(C)c(S(=O)(=O)N2CCN(C(=O)c3ccc4c(=O)n5c(nc4c3)CCC5)CC2)c1C` the value was 20.1%. To `Cc1cc(C)c(C=NNc2nc3c([nH]2)c(=O)n(C)c(=O)n3C)c(C)c1` belongs 39.2% (active); to `COc1ccc(N(CC(=O)N/N=C/c2cccs2)S(=O)(=O)c2ccc(OC)c(OC)c2)cc1`, -15.8%.

For the compound `O=C(Nc1c(-c2ccccc2)nc2c(Br)cc(Br)cn12)c1ccco1`, the inhibition was -168%. For `COc1cc(NS(=O)(=O)c2ccc3ccccc3c2)c2ncccc2c1` the value was 50.3% (active). To `CCOc1ccc(NC(=O)C2CCCN(C(=O)Nc3ccccc3)C2)cc1` (configuration not stated) belongs -6.95%; to `CCOC(=O)C1=C(O)/C(=C/c2cc(C)n(-c3ccccc3)c2C)N=C1C`, 16.8%; to `Oc1cccc(C2c3[nH]c4ccccc4c3CCN2Cc2cnn(-c3ccccc3)c2)c1` (configuration not stated), 25.4%. Take `C=CCN1C(=O)C(O)(CC(=O)c2ccccn2)c2ccccc21` (configuration not stated): the inhibition is 1.24%. For `CC(C)(C)c1cc2cccnc2n1Cc1ccccc1` the value was 24.2%; for `COC(=O)c1cc2c(N)c(C(=O)c3ccc(Cl)cc3)sc2nc1C(OC)OC`, 12.2%; for `COc1ccc2oc(C(=O)OCC(=O)N(CC(C)C)c3c(N)n(Cc4ccccc4)c(=O)[nH]c3=O)c(C)c2c1`, 44.4% (active).

As for `O=C(CCl)NNc1cccc(Cl)n1`, the inhibition was 3.4%. Take `Cc1ccc(CN(Cc2cccnc2)C(=S)Nc2cccc(Cl)c2C)cc1`: the inhibition was 1.43%. For `CS(=O)(=O)c1ccc2nc(NC(=O)c3ccc(Cl)nc3)sc2c1` the value was 65.7% (active); for `NC(=O)C1(N2CCCCC2)CCN(C(=O)c2ccc(C#Cc3ccccc3)o2)CC1`, -13.2%.

For `COc1cccc(/C=N/Nc2cc(C)nc(-c3ccccc3O)n2)c1O`, the inhibition was 40.2% (active). Regarding `COc1ccc(CC(N)c2csc(NC(=O)NC(c3ccccc3)c3ccccc3)n2)cc1` (configuration not stated), the inhibition is -1.83%. To `O=C(CN1CCN(c2ccccc2O)CC1)NC(=O)NCc1ccccc1` belongs 1.32%; to `O=C1c2cccc3cccc(c23)N1CN1CCN(c2ccccn2)CC1`, 38.1% (active). To `Cc1noc(C)c1C(=O)OCC(=O)N1CCN(S(=O)(=O)c2ccc3ccccc3c2)CC1` belongs -4.19%; to `CCOc1ccc(N(C(=O)c2snc(C(N)=O)c2N)C(C(=O)NCC2CCCO2)c2c[nH]c3ccccc23)cc1` (configuration not stated), 7.52%.

In the case of `CC(=O)NS(=O)(=O)c1ccc(N/C(N)=N/c2nc(C)cc(C)n2)cc1`, the inhibition was -11.7%. To `COc1cccc(Cn2cc(/C=N/NC(=O)c3cc(O)cc(O)c3)c3ccccc32)c1` belongs 57.8% (active); to `O=S(=O)(c1cccc(Cn2nnc(-c3ccc(F)cc3)n2)c1)N1CCOCC1`, -1.01%; to `CC(C)OC(=O)c1ccc(COc2ccc3ccc(=O)oc3c2)o1`, 32.9%. For `CSc1nc2nc3c(c(=O)n2[nH]1)CCC3` the value was -7.01%; for `CCOCCCNC(=O)C(NC(=O)c1ccccc1O)c1ccccc1` (configuration not stated), 46.5% (active). `O=c1cc(CN2CCCCCCC2)c2c(ccc3ccccc32)o1`: the inhibition was 47.4% (active). For `O=C(Nc1ccc(Cl)cc1)C1Cc2c(-c3ccc4c(c3)OCO4)ccnc2O1` (configuration not stated) the value was 25.3%; for `O=C(CNC(=O)c1ccccc1Br)NNC(=O)c1cccs1`, 7.39%.

As for `CN(CC(=O)Nc1ccc(F)c(F)c1F)C(=O)C1CC(=O)N(C2CCCC2)C1` (configuration not stated), the inhibition is 1.3%. To `CCN(CC(=O)Nc1c(F)cccc1F)C(=O)c1cnc(C)cn1` belongs -6.81%; to `CCN(CC)c1ccc(/C=N/NC(=O)CNC(=O)c2cccs2)cc1`, 55.1% (active); to `Cc1cccc2cc3c(N)c(C(=O)N4CCCc5ccccc54)sc3nc12`, -5.05%.

In the case of `CCOc1ccc(Cl)cc1-c1cc(C(=O)NCc2cccs2)[nH]n1`, the inhibition was -0.82%. For `O=C(CNC(=O)c1cccnc1)N/N=C/c1cc(Br)c(O)c(Br)c1` the value was 5.12%; for `CCOc1ccc(/C=N\NC(=O)c2c(C)nc3cc(C)ccn23)cc1`, 2.94%.

As for `CC(NC(=O)CN1CCN(Cc2ccc(Cl)cc2)C1=O)c1ccc2c(c1)OCCO2` (configuration not stated), the inhibition is -6.96%. For `CCCn1c(C2CCCN2c2nc(-c3ccc(OC)cc3)cs2)nc2ccccc21` (configuration not stated) the value was -26.8%; for `COc1ccc(C(=O)COC(=O)c2c(C)noc2C)cc1Cl`, -4.13%; for `COc1ccc2[nH]c(=O)c(CNc3ccc(C)c(C)c3)cc2c1`, 23.5%. With `CCCCCn1c(=O)c(C(=O)OCC)c(Cl)c2ccccc21`, the inhibition is 4.01%. To `CC1CCCCC1NC(=O)Cn1cnc2c1c(=O)n(C)c(=O)n2C` (configuration not stated) belongs 5.44%; to `O=C(CNC(=O)c1ccc(Br)o1)NCC1CCCO1` (configuration not stated), 10.6%.

Consider `CC(Oc1ccc(F)cc1)C(=O)Nc1ccccc1C(=O)NC1CC1` (configuration not stated), for which the inhibition is 4.37%. To `COc1cc(NC(=O)CCNC(=O)Cn2ccc3ccccc3c2=O)cc(OC)c1OC` belongs 5.61%.

Consider `CC(C)=CCc1ccc(O)c(=O)cc1C(C)C`, for which the inhibition is 1.77%. To `COc1ccc(C(=O)NC(C)c2nccs2)cc1OC1CCN(C(C)C)CC1` (configuration not stated) belongs -0.68%. To `CCN(CC(=O)Nc1c(F)cccc1F)C(=O)c1ccc(-c2ccc(C(C)=O)cc2)o1` belongs 71.9% (active); to `Cc1c(Cl)cccc1NC(=O)[C@@]1(CC(=O)O)CC(/C=C/c2ccccc2)=NO1`, -0.33%. For `Cc1ccc(NC(=O)CN(C)C(=O)COC(=O)c2nccnc2N)cc1`, the inhibition was 57.4% (active). For the compound `Cc1c(C2=CCN(S(=O)(=O)c3ccc(Cl)cc3)CC2)c2ccccc2n1C`, the inhibition is -207%. Take `C/C(=N\Nc1nc(N2CCOCC2)nc(N2CCOCC2)n1)c1ccc([N+](=O)[O-])cc1`: the inhibition was -9.47%.

As to `Cc1sc2c(c1C)c(=O)n(-c1ccccc1)c1nncn21`, the inhibition is -4.64%. To `CCOc1ccc2nc(Cl)c(C3CC(c4ccccc4)=NN3C(=O)c3cccs3)cc2c1` (configuration not stated) belongs -162%; to `COCCNC(=O)Nc1ccc2nc(-c3ccco3)c(-c3ccco3)nc2c1`, 49.3% (active). For `CCOc1cc(/C=N/NC(=O)c2cccc(S(=O)(=O)N3CCOCC3)c2)ccc1OCC(=O)N(C)C` the value was 6.83%. To `O=c1cc(CO)oc(C(Nc2cccc(C(F)(F)F)c2)c2ccccn2)c1O` (configuration not stated) belongs 0.9%; to `COc1ccc(CCNC(=O)CCCCCNC(=O)N2CCn3c2nc2ccccc23)cc1OC`, 7.99%.

`Cc1cc(C)cc(NC(=S)NCCCN2CCOCC2)c1`: the inhibition was 0.98%.

Consider `COCCNC(=S)N1CCN(C)CC1`, for which the inhibition was 2.77%. As to `Oc1ccc(/C=N/N(Cc2ccccc2)c2ccccc2)cc1`, the inhibition was 13.8%.

A word on the inhibition: it is the change of the read-out against control, counted positive when it falls.
